Chronic BCR inh: qHTS Assay to Find Inhibitors of Chronic Active B-Cell Receptor Signaling. Potency, µM (titrated, usually from 46.1 µM), for inactives: top-dose activity change, negative = inhibition, actives largely listed as inhibitors. ABC-DLBCL IkBa-CBG/CBR reporter, luminescence ratio, 4 h. 340,000 tested, 0.05% active. AID 493014, 2011; active means well fitted inhibition curve with a large enough effect in the signal ratio, with a control signal flat, not every such curve was filed as active; inconclusive means small, poorly fitted or top-dose-only effect, or effect the other way, or a change in a side signal; the % refers to the signal ratio;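 further: potency means the concentration at half of the fitted maximal effect; plate controls were basal doxycycline-induced cells for no effect and cells given 10 µM MG132 for full effect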
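TMD8 human ABC-DLBCL cells with doxycycline-inducible IκBα–green luciferase fusion and unfused red luciferase, in 0.5% FBS medium; compounds up to 46 uM, 4 h at 37C. Green/red luminescence ratio, filter-overlap corrected, fitted to concentration-response curves.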
TDP1 cell CPT: qHTS for Inhibitors of human tyrosyl-DNA phosphodiesterase 1 (TDP1): qHTS in cells in presence of CPT; chicken DT40 Tdp1-/-;hTDP1 cells + 20 nM CPT, ATP luminescence, 48 h; Potency, µM (series often up to 46.2 µM), without a hit: at the top dose activity change, negative = growth inhibition, hits mostly inhibitors; 420,000 tested, 12% active; further: potency means the concentration at half of the fitted maximal effect; on the % scale 0 is the no-effect control and ±100 the full control effect; nearly all actives have a fitted effect of over 55% in size
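Chicken DT40 Tdp1-/- cells complemented with human TDP1, 400 cells/well, exposed to compounds plus 20 nM camptothecin for at least 48 h at 37 C; viability read as ATP content by CellTiter-Glo luminescence.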
MCF10A rereplic: A quantitative high throughput screen for small molecules that induce DNA re-replication in MCF 10a normal breast cells | MCF 10A DNA re-replication, Hoechst nuclear intensity, 48 h | Potency, µM (series often up to 46.1 µM), for the others: top-dose activity, positive = re-replication, most hits filed as activators | 350,000 tested, 2.9% active; further: potency means the concentration at half of the fitted maximal effect; % of control where 0% means no effect; nearly all actives have a fitted effect of over 50% in size
TDP1 cell noCPT: qHTS for Inhibitors of human tyrosyl-DNA phosphodiesterase 1 (TDP1): qHTS in cells in absence of CPT. DT40 Tdp1-/- hTDP1 cells, no CPT, ATP luminescence, 48 h. AID 686978, 2013. Potency, µM (highest dose often 46.2 µM), inactives show at the highest dose activity change, negative = growth inhibition, actives largely listed as inhibitors. 420,000 tested, 15% active; further: potency means the concentration at half of the fitted maximal effect; on the % scale 0 is the no-effect control and ±100 the full control effect; nearly all actives have a fitted effect of over 55% in size
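Compound effects on proliferation are scored in DT40 Tdp1-/-;hTDP1 cells in the absence of CPT. ATP levels (CellTiter-Glo luminescence) are recorded after a ≥48 hr, 37 °C incubation.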
SW480 rerep: A quantitative high throughput screen for small molecules that induce DNA re-replication in SW480 colon adenocarcinoma cells; SW480 DNA re-replication, Hoechst DNA content imaging, 48 h; Potency, µM (series often up to 46.1 µM), for the others: at the highest dose re-replication activation, usual class: activators; 340,000 tested, 1.8% active; further: potency means the concentration at half of the fitted maximal effect; % of control where 0% means no effect; nearly all actives have a fitted effect of over 55% in size
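Cells (250 per well) received 23 nL compound or DMSO by pin tool and were kept 48 hr at 37 C, 5% CO2. Nuclei were then stained with Hoechst for 40 min and scanned for DNA content.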
IL-1B inflam inh: qHTS for Inhibitors of Inflammasome Signaling: IL-1-beta AlphaLISA Primary Screen; 360,000 tested, 4.7% active; activity change, % at 57.5 µM; THP-1 LPS/ATP IL-1B secretion, AlphaLISA, 16 h; active compounds read low; AID 743279, 2014; in the data active means activity change below about -50%; inconclusive means mostly about -30% to -49%; further: on the % scale 0 is the no-effect control and ±100 the full control effect
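Secreted IL-1B measured by AlphaLISA bead assay after 16 h compound exposure of THP-1 cells; compounds (final up to 57.5 uM) added 1 h before LPS (250 ng/mL) and ATP (1.25 mM) stimulation; lower signal means less secretion.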
Active calls of the source: *; ? = inconclusive; / = no result given; ! = not confirmed by another sample; [ ] = dose if it differs, or a comment. An excerpt weighted towards active compounds, which were near 19% of everything screened. Unless noted, the call rests on the fitted dose curve; in most records, active means well fitted curve in the direction sought with a large enough effect; inconclusive means small, poorly fitted or top-dose-only effect, or another doubt; inactive means no such curve, though single readings can be large; an effect the other way counts as inactive or inconclusive.

SMILES	Chronic BCR inh	TDP1 cell CPT	MCF10A rereplic	TDP1 cell noCPT	SW480 rerep	IL-1B inflam inh
Cc1ccc(S(=O)(=O)N2CCCCC2)cc1NC(=O)COC(=O)Cc1cccc(C(F)(F)F)c1	4%	3%	13%	?	-2%	-2
CCCN(C(=O)CCNC(=O)Cn1cnc2ccccc2c1=O)c1cccc(Cl)c1	0%	10%	2%	-32%	1%	2
CS(=O)(=O)Nc1cccc(NC(=O)C2Cc3c(-c4ccco4)ccnc3O2)c1 (centres undefined)	/	?	/	13µM*	/	0
Cc1ccc(C2CC2c2n[nH]c(=S)n2-c2ccc(C)cc2)cc1 (centres undefined)	8%	-33%	?	?	25%	21
Cc1ccc(N2C(=O)CC(N3CCN(c4ccccn4)CC3)C2=O)cc1 (centres undefined)	0%	-8%	13%	33%	-2%	-3
CN(C)S(=O)(=O)c1cccc(C(=O)Nc2ccccc2[N+](=O)[O-])c1	-9%	?	?	?	?	?
COc1ccc(C=CC(=O)C=CC=Cc2ccccc2)cc1	/	?	?	?	21µM*	-52*
CC(=O)[C@@]1(O)CC[C@H]2[C@H]3C[C@@H](C)C4=CC(=O)C=C[C@]4(C)[C@@]3(F)[C@@H](O)C[C@]21C	/	/	-5%[20.6 µM]	/	-6%[20.6 µM]	/
NS(=O)(=O)c1ccccc1	?	-20%	-6%	-7%	-83%	24
CC(C)c1ccc(CN2CCC2(C)C(=O)Nc2cnc3ccccc3c2)cc1 (centres undefined)	/	18µM*	/	26µM*	/	-1
COc1ccc(/C=C(\NC(=O)c2ccccc2)C(=O)N2CCN(C)CC2)cc1OC	-6%	1%	0%	2%	-5%	9
CC(=O)c1cccc(NS(=O)(=O)c2c(C(=O)N3CCOCC3)c(C)n(C)c2C)c1	-8%	-5%	1%	24%	22%	1
CN(C)C(=O)c1ccc(-c2ccc3ncnc(N4CCNCC4)c3c2)cc1	/	-9%	/	-19%	/	/
CCOC(=O)C1(CCOc2ccccc2)CCN(Cc2ccc(OC)c(O)c2)CC1	?	16µM*	19%	?	?	-52*
CCCc1nc2ccccc2c(=O)n1N	4%	4%	0%	-6%	-8%	1
O=C(Nc1nccs1)c1cccc(N2C(=O)c3cccc4c([N+](=O)[O-])ccc(c34)C2=O)c1	?	5.2µM*	3.7µM*	3.7µM*	7.3µM*	-106*
CN(CC(=O)Nc1c(Cl)cccc1Cl)C(=O)CNC(=O)c1sc2ccccc2c1Cl	/	?	16%	?	-3%	59
COc1ccc(C)cc1NC(=O)CSc1nnc(COc2ccccc2)n1Cc1ccco1	?	16µM*	?	21µM*	7%	-9
COc1ccccc1CNCC(O)(c1ccc(F)cc1)c1ccc(F)cc1	?	18µM*	1%	13µM*	-10%	-26
O/N=C/c1cccnc1Sc1ccccc1	-2%	-3%	4%	-14%	0%	-25
CCCCCCCCN1C(=O)[C@H](CC(=O)NCCCOC)C[C@@]2(C(=O)OC)CC(C)(C)CC=C12	/	?	/	15µM*	/	-15
NC1CCN(c2c(F)cc3c(=O)c(C(=O)O)cn(C4CC4)c3c2Cl)C1 (centres undefined)	22%	7.3µM*	0%	6.5µM*	3%	0
COC(=O)C1=C(C)N(Cc2ccccc2)C(=NCCCCO)N[C@H]1c1cccc(C(F)(F)F)c1	1%	23µM*	11%	?	-5%	?
CC(O)CNc1nc2c(c(=O)n(C)c(=O)n2C)n1C/C=C/c1ccccc1 (centres undefined)	-1%	8.2µM*	-7%	9.2µM*	-3%	-18
Cc1ccc(N(Cc2ccccc2)C(=O)c2ccc(C)c(S(=O)(=O)N3CCOCC3)c2)cc1	4%	?	8%	?	-3%	5
SMILES	Chronic BCR inh	TDP1 cell CPT	MCF10A rereplic	TDP1 cell noCPT	SW480 rerep	IL-1B inflam inh
Cc1ncc(CO)c(/C=N/NC(=S)Nc2ccc(Cl)c(Cl)c2)c1O	-1%	16µM*	19%	13µM*	-5%	29
CCOC(=O)c1ccccc1NC(=O)CSc1cc(C)[nH]c(=O)n1	-9%	-11%	/	-10%	/	/
COc1ccc(CNc2ccc(N3CCN(C(C)=O)CC3)cc2)cc1OC	/	/	5%	/	-6%	/
COc1ccccc1NS(=O)(=O)c1cc(C(=O)Nc2ccc(S(=O)(=O)Nc3onc(C)c3C)cc2)ccc1C	/	-5%	0%	-17%	-3%	0
CCOc1ncccc1C(=O)NCc1ccc(OC)cc1	?	16µM*	?	15µM*	8.2µM*	8
CC(=O)Nc1ccc(Nc2ncnc3c2c(-c2ccccc2)cn3-c2ccccc2)cc1	?	16µM*	/	18µM*	/	/
Cc1ccc(-n2ncc3c(N4CCC5(CC4)OCCO5)ncnc32)c(C)c1	?	12µM*	1%	15µM*	22%	-14
Clc1ccccc1CSc1nc(NCCc2ccccc2)c2ccccc2n1	16%	?	/	13µM*	/	/
COc1ccc(C(=O)/C=C/c2cn(CC(O)CN(CC(C)C)CC(C)C)c3ccccc23)cc1 (centres undefined)	/	15µM*	/	16µM*	/	/
COc1ccc(C(=O)NC(=S)Nc2ccc(CN3CCOCC3)cc2)cc1OC	?	?	7%	21µM*	-10%	?
O=[N+]([O-])c1ccc(Cn2cc(-c3cccc(C(F)(F)F)c3)nn2)cc1	18%	?	0%	16µM*!	-2%	-12
Cc1sc2ncn(-n3c(C)ccc3C)c(=O)c2c1C	0%	?	-2%	?	1%	-1
COc1ccc(-c2nn(CCC#N)cc2C(=O)Nc2cccc(C(=O)O)c2)cc1OC	-1%	-1%	-9%	2%	2%	5
O=C1C(=Cc2ccccc2O)SC(=S)N1CCCN1CCOCC1	/	?	/	9.2µM*	/	17
Cc1ccccc1C(=O)Nc1ccc(Br)cn1	?	9.2µM*	17%	21µM*	4%	5
COc1cccc(CC2(CO)CCCN(Cc3ccc(CN4CCCCC4)s3)C2)c1 (centres undefined)	19%	21µM*	?	?	-4%	-11
CC(=O)NC(C)(c1ccccc1)c1nc(-c2cccc(C#N)c2)cs1 (centres undefined)	/	?	/	?	/	-18

From PubChem BioAssay
